Most compounds without a hit are left out; they make up all but 4.2% or so of the library.
TRPV1 PAM – HTS Assay for Compounds that Act as Potentiators of the Vanilloid Receptor 1; Transient receptor potential cation channel subfamily V member 1 (Homo sapiens), Q8NER1; TRPV1-expressing cells, Fluo-8 calcium influx, capsaicin EC20 potentiation; potentiation, % at 8.33 µM; 0.02% of 320,000 active; AID 540277, 2011; in the data active = potentiation above about 80%; inconclusive = between about 30% and that limit; note: 0% is about no effect
Target sequence (Q8NER1 whole entry, looked up): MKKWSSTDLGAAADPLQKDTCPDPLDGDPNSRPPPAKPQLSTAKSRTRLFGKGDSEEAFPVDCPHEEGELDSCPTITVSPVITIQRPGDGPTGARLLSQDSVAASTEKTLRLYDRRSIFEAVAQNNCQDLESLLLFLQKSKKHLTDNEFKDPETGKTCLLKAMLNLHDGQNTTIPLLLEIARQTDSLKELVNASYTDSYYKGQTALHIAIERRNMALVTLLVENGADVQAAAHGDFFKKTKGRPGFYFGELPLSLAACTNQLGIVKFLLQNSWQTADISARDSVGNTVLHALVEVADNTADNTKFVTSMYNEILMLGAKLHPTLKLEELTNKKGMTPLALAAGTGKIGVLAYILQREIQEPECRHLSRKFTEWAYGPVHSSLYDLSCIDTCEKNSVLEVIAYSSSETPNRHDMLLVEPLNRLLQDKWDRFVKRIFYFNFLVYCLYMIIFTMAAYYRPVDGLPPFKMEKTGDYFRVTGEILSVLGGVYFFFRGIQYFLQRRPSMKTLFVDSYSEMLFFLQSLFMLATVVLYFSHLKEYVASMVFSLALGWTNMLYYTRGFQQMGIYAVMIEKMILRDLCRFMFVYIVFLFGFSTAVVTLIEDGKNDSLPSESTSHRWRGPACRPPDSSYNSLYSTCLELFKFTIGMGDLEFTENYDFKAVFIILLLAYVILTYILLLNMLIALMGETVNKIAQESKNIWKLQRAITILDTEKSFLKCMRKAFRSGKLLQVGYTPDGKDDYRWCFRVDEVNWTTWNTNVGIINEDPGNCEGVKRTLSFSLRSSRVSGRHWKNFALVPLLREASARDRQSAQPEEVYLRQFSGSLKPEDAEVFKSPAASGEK
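TRPV1-expressing cells were cultured overnight at 35.5C and loaded with Fluo-8 calcium dye for 40 to 90 min at room temperature. After a 10 s baseline, compound was added and calcium influx was read kinetically for 3 min (ex 480/em 520 nm).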
D1 agonist – Allosteric Agonists of the Human D1 Dopamine Receptor: qHTS; D(1A) dopamine receptor (Homo sapiens), P21728; HEK293 T-REx D1 cells, calcium flux, agonist mode; activation, % at 2 µM; 1% of 360,000 active; AID 504660, 2011; in the data active = activation above about 30%; note: 0% is about no effect
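Inducible HEK293 T-REx D1 cells, force-coupled to calcium signalling, were plated at 4000 cells/well with tetracycline and held overnight at 30 C. After no-wash calcium dye loading, compound-evoked calcium rise over 180 s flagged agonists.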
D1 PAM – Potentiators of Human D1 Dopamine Receptor: qHTS | D(1A) dopamine receptor (Homo sapiens), P21728 | HEK293 TREx D1 cells, calcium flux, dopamine EC20 potentiation | potentiation, % at 10 µM | 0.036% of 360,000 active; in the data active = potentiation above about 30%; note: 0% is about no effect
TRPV1 ag – HTS Assay for Compounds that Act as Agonists of the Vanilloid Receptor 1; activation, % at 8.33 µM; TRPV1-expressing cells, Fluo-8 calcium influx, agonist mode; AID 540275, 2011; 0.19% of 320,000 active; in the data active = activation above about 80%; inconclusive = between about 30% and that limit; note: 0% is about no effect
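Fluo-8 calcium influx in TRPV1-expressing cells, kinetic read (ex 480/em 520 nm). Compound added and read 3 min for agonist activity, followed by capsaicin at EC20 final and 2 min further read for enhancement.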
D1 antagonist – Antagonist of Human D 1 Dopamine Receptor: qHTS | HEK293 TREx D1 cells, calcium flux, dopamine EC80; stronger effect = lower value | activity change, negative = inhibition, % at 10 µM | 3.2% of 360,000 active; in the data active = activity change below about -30%; note: % is set by controls: 0 for no effect and ±100 for the full control effect
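Compound effects on dopamine-evoked calcium signalling were measured in tetracycline-induced HEK293 Trex D1 cells. Dopamine at EC80 followed a 180 s compound pre-read, and fluorescence was tracked kinetically for 180 s more.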
* = called active by the depositor; ? = inconclusive; · = no result given.

SMILES	TRPV1 PAM	D1 agonist	D1 PAM	TRPV1 ag	D1 antagonist
Cc1c(C(=O)Nc2cccnc2)oc2ccc(Br)cc12	9	-1	-1	91*	13
CC1(c2ccc(OC(F)F)cc2)NC(=O)N(CC(=O)Nc2ccc3c(c2)OCO3)C1=O (stereo unspecified)	25	66*	-9	?	-60*
Nc1nonc1-n1nnc(C(=O)N/N=C/c2ccoc2)c1CSc1ccc(Cl)cc1	-17	0	-6	?	-40*
CN1C(=CC=C2C=C(I)C(=O)C(I)=C2)C(C)(C)c2ccccc21	-9	19	-2	19	-42*
CCc1cccc(NC(=O)COc2cc(=O)n(CC)c3ccccc23)c1	·	0	-1	·	4
COCCNC(=O)CSCc1c(F)cccc1Cl	18	2	-7	1	-44*
Cn1c(=O)c2c(c3ccccc31)OC(=O)CC2c1cccc(F)c1 (stereo unspecified)	·	-1	-4	·	-3
N#Cc1nc(Nc2cccc(C(F)(F)F)c2)nc(NC2CCCC2)n1	·	7	-3	·	-11
Cc1ccc(-c2nnn(CC(=O)N(c3cccc(O)c3)C(C(=O)NC(C)(C)C)c3cccs3)n2)o1 (stereo unspecified)	4	2	-3	6	2
COc1ccc2ccccc2c1/C=N/NC(=O)c1cccc(Br)c1	11	2	-3	0	-7
CCCCOC(=O)CSc1nc(N)c(C#N)c(-c2ccc(OC)cc2)c1C#N	-1	8	-4	2	-11
CCCCCn1c(=O)[nH]c2cc(C(=O)NCCN(CC)CC)ccc2c1=O	-12	2	4	0	10
CCOC(=O)c1c(NC(C)=O)c2c3c(sc2n1Cc1nc(-c2cccc(Cl)c2)oc1C)CCCC3	·	0	-5	·	-37*
Cc1ccc(C(=O)/C=C/Nc2ccc(S(=O)(=O)Nc3cc(C)nc(C)n3)cc2)cc1	-3	8	-3	-3	-57*
COc1ccc(CCNC(=O)c2csc3c2CCCC3)cc1OC	0	4	0	1	1
CCN1C(=O)C(=O)N(CC(=O)c2[nH]c(C)c(C(C)=O)c2C)C1=O	0	1	-3	-1	-9
COc1ccc(-c2nn(C)c3sc(C(=O)N4CCN(c5cc(Cl)ccc5C)CC4)cc23)cc1OC	·	0	2	·	3
COc1ccc(CCNC(=O)c2ccc(Cl)c(S(=O)(=O)N(C)c3ccccc3)c2)cc1	?	18	-4	-9	-31*
O=C(CN1C(=O)COc2ccc(S(=O)(=O)N3CCOCC3)cc21)N1CCN(c2cccc(C(F)(F)F)c2)CC1	·	1	5	·	0
O=S(=O)(c1ccc(Br)cc1)c1nnn2c1nc(Nc1cccc(C(F)(F)F)c1)c1sccc12	·	1	-4	·	-6
Cc1ccc2[nH]c(O)c(N=NC(N)=S)c2c1	-24	0	5	0	-9
CCn1cc(C(=O)NCc2ccccc2Cl)c(=O)c2cc(S(=O)(=O)N3CCCCCC3)ccc21	·	4	-2	·	-62*
CCC(CC)C(=O)Nc1ccncc1	-5	0	-6	-1	-46*
COc1ccc(OC(C)c2nc3ccccc3[nH]2)cc1 (stereo unspecified)	·	0	8	·	-33*
COc1ccc(N2CCN(Cc3nc4c(c(=O)n(C)c(=O)n4C)n3C(C)C)CC2)cc1	·	-1	-2	·	-4
SMILES	TRPV1 PAM	D1 agonist	D1 PAM	TRPV1 ag	D1 antagonist
O=C(NCc1ccccc1)c1cccc(COc2ccc(Cl)cc2)c1	4	38*	-8	-5	0
CCOc1ccccc1CNC(=O)c1nc(-c2ccc(Cl)cc2)n2c1CCCCC2	·	0	-3	·	13
CCC(C)(C)NC(=O)CN(C(=O)c1snc(C(N)=O)c1N)c1ccc2nc(C)sc2c1	4	1	-5	3	-55*
CNS(=O)(=O)c1ccc(Oc2ccc(S(=O)(=O)NC)cc2)cc1	13	8	-6	3	-44*
COc1ccc(Cn2c(-c3ccc(OC)cc3)nc3c(c(=O)c4ccccc4n3C)c2=O)cc1	-9	15	6	19	3
CCC(C(=O)NCc1ccc2c(c1)CCN2C(=O)c1ccc(F)cc1)c1ccccc1 (stereo unspecified)	·	0	-5	·	-17
Oc1ccc(C[C@@H]2CNCCN2CCc2cc(C(F)(F)F)cc(C(F)(F)F)c2)cc1	9	40*	-2	2	13
CCCS(=O)(=O)N1CCN=C1SCc1cccc(C)c1	6	5	-1	6	-30*
Cc1ccc(C2(C)NC(=O)N(CC(=O)Nc3ccccc3N3CCCC3)C2=O)cc1 (stereo unspecified)	14	47*	5	-12	5
COc1cc(N2CCCC2)c(OC)cc1/C=c1/sc2nc3ccccc3n2c1=O	0	47*	-6	7	-18
Cc1ccc(-c2nnc(Nc3ccc(Br)cc3)c3ccccc23)cc1S(=O)(=O)N1CCN(C)CC1	·	4	-2	·	-18
COc1ccc(CC(=O)NCc2nnc(SCC(=O)c3ccc(OC)cc3)n2C)cc1	-1	0	3	-3	0
N#CCCn1nc(-c2ccccc2)cc1Nc1ccccc1NC(=O)C(F)(F)F	-8	22	-5	15	12
CC1CCN(S(=O)(=O)c2ccc3c(c2)N(CC(=O)O)C(=O)CO3)CC1	·	-5	0	·	6
CC[C@H](C)[C@@H]1NC(=O)c2cc([N+](=O)[O-])cc(I)c2NCC[C@@H](C(N)=O)NC(=O)[C@H](CCCN=C(N)N)NC1=O	-22	-3	-2	-3	11
Cn1nnnc1Sc1ncnc2scc(-c3ccccc3C#N)c12	·	-1	6	·	-11
O=C(Nc1ncc([N+](=O)[O-])s1)c1cccc([N+](=O)[O-])c1	-6	32*	-16	-1	-25
CCOC(=O)c1sc(Nc2nc3c(F)cccc3s2)cc1C	-13	1	-2	13	-5
CC1=C(c2ccc(C)c(C)c2)S(=O)(=O)N=C1N1CCC(C(=O)NC(C)Cc2ccco2)CC1 (stereo unspecified)	·	0	-2	·	-32*
COc1cccc(N2CCN(C(=O)CN3CCSc4ccccc43)CC2)c1	·	4	-3	·	-7
O=C(Nc1ccc(Br)cc1)c1ccc(Br)c(S(=O)(=O)N2CCCCC2)c1	·	9	4	·	-43*
CCCN1C(=O)c2cccc3c(N4CCCCC4)ccc(c23)C1=O	-6	63*	-3	17	8
CCCCN1CCN=C1Nc1ccccc1	23	0	-2	1	-8
CCC(=O)Nc1cccc(NC(=O)c2ccccc2Cl)c1	-2	2	-4	-3	2

Bioassay records (PubChem)
